Source: PubChem BioAssay (National Center for Advancing Translational Sciences (NCATS))
JMJD2A Tudor inh = blocks the human JMJD2A Tudor domain. O75164. Potency, µM (top dose mostly 114 µM), for inactives: at the top dose activity change, negative = inhibition, actives largely listed as inhibitors. AlphaScreen JMJD2A-Tudor / H3K4me3 peptide binding. 390,000 tested, 4.4% active. AID 504339; further: potency means the concentration at half of the fitted maximal effect; on the % scale 0 is the no-effect control and ±100 the full control effect; nearly all actives have a fitted effect of over 50% in size
PLK1 PBD inh = PLK1 (human) polo-box domain binding inhibition; 360,000 tested, 2.8% active; Plk1 PBD binding of FITC phosphopeptide, fluorescence polarization; Potency, µM, for inactives: max response, negative = inhibition, hits mostly inhibitors; P53350; AID 720504; further: potency means the concentration at half of the fitted maximal effect; series mostly up to about 57 µM; on the % scale 0 is the no-effect control and ±100 the full control effect; nearly all actives have a fitted effect of over 65% in size
HP1b chromo inh = blocks HP1-beta chromodomain binding to methylated histone tails; AID 540317; 390,000 tested, 0.56% active; Potency, µM (titrated, usually from 114 µM), for the others: top-dose activity change, negative = inhibition, usual class: inhibitors; AlphaScreen HP1-beta / biotin-H3K9me3 peptide binding; further: potency means the concentration at half of the fitted maximal effect; nearly all actives have a fitted effect of over 70% in size
Target sequence (P83916 whole entry, looked up): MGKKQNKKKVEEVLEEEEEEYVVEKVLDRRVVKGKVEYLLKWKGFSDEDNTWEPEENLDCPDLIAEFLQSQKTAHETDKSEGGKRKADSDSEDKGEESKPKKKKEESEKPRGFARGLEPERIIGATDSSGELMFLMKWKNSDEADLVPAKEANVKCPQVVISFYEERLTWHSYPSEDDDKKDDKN
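HP1-beta protein (50 nM final) preincubated 30 min at room temperature with biotinylated H3(1-18)K9me3 peptide (50 nM) in PBS pH 7.4, 0.01% Tween-20, then compound added for 30 min. AlphaScreen streptavidin donor/nickel chelate acceptor beads (10 ug/mL final), 30 min dark, luminescence read.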
BAZ2B inh = inhibitors of human BAZ2B bromodomain. Q9UIF8. AlphaScreen BAZ2B-H3K14Ac peptide displacement. Potency, µM (highest dose often 114 µM), for the others: at the highest dose activity change, negative = inhibition, most hits filed as inhibitors. 360,000 tested, 4.4% active. AID 504333; further: potency means the concentration at half of the fitted maximal effect; on the % scale 0 is the no-effect control and ±100 the full control effect; nearly all actives have a fitted effect of over 60% in size
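In this displacement format the biotinylated H3(5-23) peptide acetylated at Lys14 serves as ligand at 50 nM, with BAZ2B at 50 nM in PBS pH 7.4 containing 0.01% Tween-20. Donor and acceptor beads are 10 ug/mL final.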
G9a block = blocks human histone lysine methyltransferase G9a. G9a H3K9 monomethylation, AlphaScreen, 2 h. Potency, µM (top dose mostly 102 µM), for the others: top-dose activity, negative = inhibition, most hits filed as inhibitors. 350,000 tested, 8.8% active; further: potency means the concentration at half of the fitted maximal effect; on the % scale 0 is the no-effect control and ±100 the full control effect; nearly all actives have a fitted effect of over 75% in size
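Using a bead-based AlphaScreen, monomethylated H3K9 product from 2 h room-temperature reactions (G9a 20 nM, peptide 500 nM, SAM 20 uM) was detected with 0.5 ug/mL rabbit anti-H3K9me1 antibody.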
PI5P4K alpha inh = PI5P4K alpha (human) kinase inhibition. P48426. PI5P4Kalpha enzyme, ADP-Glo luminescence, 60 min; active compounds read low. max response, %. 330,000 tested, 1.2% active. AID 652105; active means max response of -50% or lower; inconclusive means between -30% and -50%; inactive means -30% or higher; further: value at the top dose of about 77 µM; on the % scale 0 is the no-effect control and ±100 the full control effect
Target sequence (P48426 whole entry, looked up): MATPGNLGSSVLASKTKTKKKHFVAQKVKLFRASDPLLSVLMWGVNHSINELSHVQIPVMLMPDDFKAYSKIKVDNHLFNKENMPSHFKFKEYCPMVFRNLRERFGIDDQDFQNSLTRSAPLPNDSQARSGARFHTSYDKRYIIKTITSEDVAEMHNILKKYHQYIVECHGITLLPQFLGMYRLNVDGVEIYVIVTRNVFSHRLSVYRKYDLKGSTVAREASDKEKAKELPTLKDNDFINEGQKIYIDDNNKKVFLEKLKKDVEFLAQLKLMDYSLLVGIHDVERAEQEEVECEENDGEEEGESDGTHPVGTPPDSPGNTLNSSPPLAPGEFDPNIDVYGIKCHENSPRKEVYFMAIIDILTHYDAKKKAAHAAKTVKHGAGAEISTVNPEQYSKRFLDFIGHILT
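Compounds were pin-transferred onto PI5P4Kalpha and substrate in HEPES pH 7.4 buffer with EGTA, CHAPS and 5% DMSO. ATP (5 microM final) started the reaction, which ran 60 minutes at room temperature before ADP-Glo detection.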
* = called active by the depositor; ? = inconclusive; · = no result given; ! = a repeat was not active; [ ] = another dose, or the depositor's remark. This is a sample that favours compounds with a hit; in the whole collection about 12% have one here. Unless noted, the call rests on the fitted dose curve; in most records, active means well fitted curve in the direction sought with a large enough effect; inconclusive means small, poorly fitted or top-dose-only effect, or another doubt; inactive means no such curve, though single readings can be large; an effect the other way counts as inactive or inconclusive.

SMILES	JMJD2A Tudor inh	PLK1 PBD inh	HP1b chromo inh	BAZ2B inh	G9a block	PI5P4K alpha inh
Oc1ccc(-c2nc3ccccc3s2)c(O)c1	12.7%	-21.1%	83.9%	15.4%	13.6%	20.3
CS(=O)(=O)N(CC(=O)N1CCc2ccccc2C1)c1ccccc1Br	-2.3%	-2.8%	31.1%	-14.8%	6.5%	3.2
Cc1ccc(C=C2C(=O)c3ccccc3C2=O)o1	?	-25.5%	?	39.8µM*	25.1µM*	?
COc1ccc(-c2cc(=O)c3ccccc3o2)cc1	-21.1%	-18.9%	28.3%	2.3%	19.4%[12.7 µM]	3.4
O=C(COC(=O)c1ccccn1)c1ccc(Br)cc1	28.2µM*	-1.4%	18.0%	25.1µM*	50.1µM*	·
CN(C(=O)COC(=O)C1CCN(S(=O)(=O)c2c(Cl)cccc2Cl)CC1)c1ccccc1	-15.0%	-3.3%	1.8%	-6.5%	-50.0%	7.2
Nc1cc(S(=O)(=O)O)cc([N+](=O)[O-])c1O	35.5µM*	?	35.5µM*	?	44.7µM*	-13.4
Cc1[nH]c2ccccc2c1/C=C/c1cc[n+](C)cc1	-11.6%	59.6%	13.2%	56.2µM*	14.3%[12.7 µM]	-1.6
CCc1ccc(N(CC(=O)O)S(=O)(=O)c2c(C)noc2C)cc1	-33.8%	29.9µM*	23.3%	-5.2%	1.5%[59 µM]	3.2
CCN(CC)CCNC(=O)c1cc2c(-c3cccc(OC)c3)nn(C)c2s1	-5.5%	-1.5%	-4.2%	-0.9%	79.4µM*!	-4.4
CC(=O)NC(=S)NNC(=O)C(c1ccccc1)c1ccccc1	?	-12.8%	24.0%	7.3%	11.2µM*	-2.3
O=C(Cc1ccccc1)Nc1ccc(N2CCCCC2)cc1	-23.7%	-11.9%	31.8%	-23.9%	28.2µM*	-2.7
Cc1ccc(S(=O)(=O)N2[C@@H](c3ccc(F)cc3)C(C(=O)O)=CC[C@H]2c2ccc(C(C)C)cc2)cc1	-22.4%	?	18.0%	-9.9%	-6.0%[2.33 µM]	8.0
CCc1ccc(-c2nc(SCC(=O)N(C)C3CCS(=O)(=O)C3)n[nH]2)cc1 (stereo not drawn)	-5.5%	0.2%	26.7%	3.4%	-30.1%	-4.6
Cc1cccc(/C=C(\C#N)C(=O)Nc2ccccn2)c1	-17.4%	-10.1%	44.2%	-22.4%	44.7µM*	-1.7
CC(Oc1ccccc1)C(=O)NC1=NCCS1 (stereo not drawn)	31.6µM*	-12.1%	17.7%	-28.3%	?	5.2
O=C(CSc1ccc(Br)cc1)N1CCOCC1	?	-13.8%	56.1%	-13.2%	13.2%	0.6
CSc1nsc(/C=C/Nc2ccc(O)cc2C)c1C#N	50.1µM*	12.5%	-34.2%	39.8µM*	7.94µM*	-18.2
CCN(CC)c1ccc(/C=N/NC(=O)CNC(=O)c2ccc3c(c2)OCCO3)cc1	-32.6%	-4.5%	0.4%	-31.0%	44.7µM*	-25.3
O=C(c1cccc(F)c1)N1CCN(CC2CC3C=CC2C3)CC1 (stereo not drawn)	5.62µM*	-12.6%	?	50.1µM*	10µM*	-9.5
CCN1CCN(c2cc(=O)n(Cc3ccc(F)cc3)c(=O)[nH]2)CC1	5.2%	-7.0%	41.6%	·	?	1.5
COc1cc(/C=N/Nc2nc(N3CCCC3)nc(N3CCCC3)n2)ccc1O	-24.1%	-5.4%	6.1%	-22.1%	?	·
CN(C)c1ccc(/C=N/OC(=O)Nc2ccccc2)cc1	-34.3%	-0.7%	-6.1%	70.8µM*	-12.3%	-3.7
O=C(NC1C(=O)NNC1c1ccccc1)c1ccc(F)cc1 (stereo not drawn)	-11.8%	-11.5%	38.5%	5.3%	-19.5%[59 µM]	-7.7
O=C(Nc1ccc(-c2nc3ccccc3[nH]2)cc1)c1ccc2c(c1)OCO2	-25.6%	-4.0%	-20.5%	?	70.8µM*	·
SMILES	JMJD2A Tudor inh	PLK1 PBD inh	HP1b chromo inh	BAZ2B inh	G9a block	PI5P4K alpha inh
O=C(NCc1cccnc1)c1cc(C2CCCCN2S(=O)(=O)c2cccc3cccnc23)on1 (stereo not drawn)	·	-7.6%	·	·	·	-6.5
COc1cc(/C=N/NC(=O)CCN2CCCCC2)ccc1O	-3.0%[11.4 µM]	?	27.9%	-3.5%	?	1.3
Cc1cc(C)n2c(Nc3ccc4c(c3)OCCO4)c(-c3ccc(Cl)cc3)nc2n1	?	·	8.9%	-4.2%	1.4%[59 µM]	·
CCCCn1cc(S(=O)(=O)c2ccc(OC)cc2)c(=O)c2cc(F)c(N3CCOCC3)cc21	-10.6%	·	28.1%	2.4%	5.8%[59 µM]	·
Cc1noc(C)c1S(=O)(=O)N(C)C[C@H]1OCCCC[C@H](C)Oc2ccc(NC(=O)CCCN(C)C)cc2C(=O)N([C@H](C)CO)C[C@@H]1C	·	-22.7%	·	·	·	1.3
Cc1ccc(S(=O)(=O)NN2C(=O)/C(=C/c3ccc(F)cc3)SC2=S)cc1	-19.1%	?	11.6%	-26.8%	-8.2%	?
COc1ccc(N2CC(C(=O)Nc3nnc(SCC(=O)c4ccccc4)s3)CC2=O)cc1 (stereo not drawn)	-15.7%	-22.1%	10.8%	-2.3%	12.6µM*	?
O=C(Nc1ccc2c(c1)OCO2)C1CC1	?	-3.2%	-1.9%	-34.7%	4.9%[0.501 µM]	-6.1
CCNc1ncc2nc(-c3ccc(F)cc3)c(=O)n(CCc3ccccc3)c2n1	·	·	·	·	8.9%[0.501 µM]	·
Cc1nn(CC(=O)Nc2cccc(O)c2)c(=O)c2ccccc12	·	-3.7%	·	·	·	0.8
Cn1ccnc1SCC(=O)Nc1cccc2ccccc12	-14.2%	-4.5%	22.8%	-30.1%	-2.7%[12.7 µM]	·
Cc1ccc(C)c(N2CCN(c3ncccc3[N+](=O)[O-])CC2)c1	39.8µM*	-17.3%	-20.8%	31.6µM*	-9.7%[2.33 µM]	20.7
Cc1cc(C)cc(NC(=O)c2cccc(C(=O)Nc3cc(C)cc(C)c3)n2)c1	4.47µM*	-6.9%	22.4%	?	?	-4.9
Fc1c(F)c(F)c(/C=N/NC(=S)Nc2cccnc2)c(F)c1F	-20.2%	-6.2%	30.1%	-12.5%	47.0%[12.7 µM]	-11.3
CC1=Nc2cc(C(=O)NC3CCCC3)ccc2Sc2ccc(C)cc21	-28.4%	·	-5.0%	-22.1%	-39.2%[59 µM]	·
O=C(c1ccc([N+](=O)[O-])o1)N1CCN(c2nc3c(Cl)cccc3s2)CC1	?	-6.3%	-17.4%	?	35.5µM*	-9.9
CCCN(CCC)S(=O)(=O)c1ccc(C(=O)NCc2ccc3c(c2)OCO3)cc1	-12.0%	-8.5%	30.0%	7.0%	16.0%	4.1
O=C(NCCCN1CCN(c2ccccc2F)CC1)c1sc2ncccc2c1-n1cccc1	?	·	6.1%[57 µM]	?	-39.8%[59 µM]	·
O=C(CC1C(=O)NCCN1Cc1cccc(F)c1)NCCCOc1cccnc1 (stereo not drawn)	?	23.8µM*	13.7%	-11.5%[57.1 µM]	?	-0.5
CCN(CC)S(=O)(=O)c1cc(NC(=O)c2ccccc2OCc2c(C)noc2C)ccc1C	89.1µM*	-1.8%	26.5%	·	·	10.2
Cc1ccc(-n2c(C)nc3ncnc(-c4ccccc4)c32)cc1	-6.2%	-12.2%	-1.3%	1.6%	9.1%[59 µM]	-2.5
C#CCOc1ccccc1/C=N/NC(=O)c1ccccc1OCc1ccccc1	-4.1%	-3.3%	49.6%	-8.0%	·	1.9
CCN(CC)CCCN=C1N[C@@H](c2cccc(C(F)(F)F)c2)C(C(=O)OC)=C(C)N1CC	25.1µM*	-0.9%	25.3%	·	·	9.1
